Laboratory results reported in PubChem BioAssay (NCI).
This is part of a sample that, as a whole, favours compounds with a hit. Of some 79,000 tested, about 15% had one in any assay. Calls of active or inactive are those of the source. No stated cut-off is given here; in the data, active means growth inhibition above about 70%; inactive means the rest.

How the values were obtained:
[1] = NCI Yeast Anticancer Drug Screen. Data for the mec2-1 strain (AID 157); conditions: S. cerevisiae mec2-1 strain, active compounds read high
Summary of the method: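 Readout is yeast growth inhibition, normalised to vehicle-treated controls, in the mec2-1 strain exposed to compound.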

[2] = NCI Yeast Anticancer Drug Screen. Data for the rad14 strain (AID 159);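 further: 0% = growth of vehicle-treated control cultures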; conditions: S. cerevisiae rad14 strain growth inhibition, active compounds read high
Summary of the method: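 Yeast cells carrying a defined DNA-repair defect were exposed to compounds, and growth inhibition was calculated relative to vehicle-treated control cultures.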

[3] = NCI Yeast Anticancer Drug Screen. Data for the sgs1 mgt1 strain (AID 161);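 further: 0% = growth of cultures given vehicle only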; conditions: S. cerevisiae sgs1 mgt1 strain, active compounds read high
Summary of the method: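 Growth of a repair-deficient yeast mutant was monitored after compound treatment and expressed as inhibition relative to vehicle-treated cultures.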

[4] = NCI Yeast Anticancer Drug Screen. Data for the CLN2oe strain (AID 163);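 further: 0% = growth of vehicle-only control cultures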; conditions: S. cerevisiae CLN2oe strain, active compounds read high
Summary of the method: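 Values reflect how much compound exposure reduced yeast growth, referenced to vehicle-exposed cells. Assay organism is a strain with a defined genetic change affecting cell-cycle control.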

[5] = NCI Yeast Anticancer Drug Screen. Data for the cln2 rad14 strain (AID 165);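 further: 0% = growth equal to vehicle treated cultures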; conditions: S. cerevisiae cln2 rad14 strain, active compounds read high
Summary of the method: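 Relative to vehicle controls, growth inhibition of compound-treated cln2 rad14 yeast was recorded.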

[6] = NCI Yeast Anticancer Drug Screen. Data for the bub3 strain (AID 167); conditions: S. cerevisiae bub3 mutant strain, active compounds read high
Summary of the method: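 Compounds were applied to a genetically altered yeast strain carrying a cell-cycle control defect. Growth inhibition was scored against vehicle-treated controls.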

[7] = NCI Yeast Anticancer Drug Screen. Data for the wt2 strain (AID 169);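 further: 0% = growth of vehicle-treated yeast cultures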; conditions: S. cerevisiae wt2 strain growth inhibition, active compounds read high
Summary of the method: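 Values express reduction in yeast growth under compound treatment, referenced to vehicle-treated cells.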

[8] = NCI Yeast Anticancer Drug Screen. Data for the mlh1 strain (AID 171);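 further: 0% = growth of vehicle-treated control cultures of the same strain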; conditions: S. cerevisiae mlh1 strain growth inhibition, active compounds read high
Summary of the method: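 Steps: expose the defined-mutant yeast strain to compound; expose a parallel culture to vehicle; measure growth; express compound effect as inhibition relative to the vehicle culture.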

[9] = NCI Yeast Anticancer Drug Screen. Data for the sgs1 strain (AID 173);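 further: 0% = growth of vehicle-only control cultures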; conditions: S. cerevisiae sgs1 mutant, active compounds read high
Summary of the method: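 Treat defined-mutant yeast with compound; measure growth; calculate inhibition relative to vehicle-treated cells.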

[10] = NCI Yeast Anticancer Drug Screen. Data for the mlh1 rad18 strain (AID 175); conditions: S. cerevisiae mlh1 rad18 strain growth inhibition, active compounds read high
Summary of the method: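 Test agents were incubated with a yeast strain of defined genotype (DNA damage repair defect). Inhibition of growth was derived by comparison with vehicle-exposed cultures.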

[11] = NCI Yeast Anticancer Drug Screen. Data for the rad18 strain (AID 177); conditions: S. cerevisiae rad18 mutant growth inhibition, active compounds read high
Summary of the method: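 A genetically defined yeast mutant impaired in DNA damage repair was treated with test compounds, then its growth was measured against cultures receiving vehicle alone.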

[12] = NCI Yeast Anticancer Drug Screen. Data for the rad52 strain (AID 147);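 further: 0% = growth of vehicle-treated control cultures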; conditions: S. cerevisiae rad52 mutant growth inhibition, active compounds read high
Summary of the method: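 Screen used a yeast mutant impaired in DNA repair. After compound exposure, growth was measured. Values reflect inhibition compared with vehicle-treated cells.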

[13] = NCI Yeast Anticancer Drug Screen. Data for the wt1 strain (AID 149);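 further: 0% = growth of vehicle-treated wt1 cultures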; conditions: S. cerevisiae wt1 strain (SPY 50644) growth inhibition, active compounds read high
Summary of the method: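 Yeast wt1 strain exposed to compounds; growth inhibition measured relative to vehicle-treated controls.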

[14] = NCI Yeast Anticancer Drug Screen. Data for the rad50EPP+ strain (AID 151);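 further: 0% = growth of vehicle-treated control cultures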; conditions: S. cerevisiae rad50 mutant strain, active compounds read high
Summary of the method: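 Exposing the rad50EPP+ strain to each compound, growth was compared with vehicle-only cultures to give inhibition.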

[15] = NCI Yeast Anticancer Drug Screen. Data for the mgt1 strain (AID 153); conditions: S. cerevisiae mgt1 mutant growth inhibition, active compounds read high
Summary of the method: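 Genetically defined yeast (mgt1) treated with compound; inhibition of growth expressed against vehicle-treated controls.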

[16] = NCI Yeast Anticancer Drug Screen. Data for the rad50 strain (AID 155);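 further: 0% = growth of vehicle-only cultures of the same strain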; conditions: S. cerevisiae rad50 strain growth inhibition, active compounds read high
Summary of the method: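 Yeast carrying a defined DNA repair defect were exposed to test compounds, and growth was compared with vehicle-treated controls to give percent inhibition.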

[17] = at 5.0 µM (retest, dose inferred, filed as 0.5)
[18] = at 50.0 µM (retest, dose inferred, filed as 5.0)

Measured: growth inhibition

CC[N+](CC)(CC)c1ccccc1
active: [1]; [18] 98% | [6]; at 50.0 µM 75.5% | [10]; [18] 99%
inactive: [1]; [17] 35% | [1]; at 11.0 µM -8% | [1]; at 33.0 µM 1% | [1]; at 50.0 µM -1.75% | [1]; at 100.0 µM 8% | [2]; at 1.2 µM -28% | [2]; at 3.7 µM -36% | [2]; at 11.0 µM -34% | [2]; at 33.0 µM -33% | [2]; at 100.0 µM -25% | [3]; [17] -21% | [3]; [18] -13% | [3]; at 50.0 µM 39.8% | [4]; at 1.2 µM 16% | [4]; at 3.7 µM 5% | [4]; at 11.0 µM 8% | [4]; at 33.0 µM -11% | [4]; at 100.0 µM -8% | [5]; [17] 20% | [5]; [18] 33% | [5]; at 50.0 µM 24.1% | [6]; at 1.2 µM 16% | [6]; at 3.7 µM 15% | [6]; [17] 31% | [6]; at 11.0 µM 15% | [6]; at 33.0 µM 19% | [6]; [18] 26% | [6]; at 100.0 µM 11% | [7]; at 1.2 µM -23% | [7]; at 3.7 µM -32% | [7]; at 11.0 µM -32% | [7]; at 33.0 µM -23% | [7]; at 100.0 µM -30% | [8]; at 1.2 µM -26% | [8]; at 3.7 µM -46% | [8]; at 11.0 µM -43% | [8]; at 33.0 µM -43% | [8]; at 100.0 µM -42% | [9]; at 1.2 µM -15% | [9]; at 3.7 µM -21% | [9]; at 11.0 µM -22% | [9]; at 33.0 µM -19% | [9]; at 100.0 µM -23% | [10]; [17] 30% | [10]; at 50.0 µM 26.2% | [11]; at 1.2 µM 3% | [11]; at 3.7 µM 10% | [11]; at 11.0 µM 6% | [11]; at 33.0 µM 3% | [11]; at 100.0 µM 10%

O=[N+]([O-])c1cccc2nc3ccccc3c(NCCCn3ccnc3[N+](=O)[O-])c12
inactive: [12]; at 1.2 µM 53% | [12]; at 3.7 µM 65% | [13]; at 1.2 µM -6% | [13]; at 3.7 µM 24% | [13]; at 11.0 µM 37% | [13]; at 33.0 µM 64% | [14]; at 1.2 µM 24% | [14]; at 3.7 µM 37% | [14]; at 11.0 µM 58% | [15]; at 1.2 µM 17% | [15]; at 3.7 µM 28% | [15]; at 11.0 µM 38% | [15]; at 33.0 µM 55% | [16]; at 1.2 µM 23% | [16]; at 3.7 µM 63% | [16]; [17] 24% | [1]; at 1.2 µM 29% | [1]; at 3.7 µM 55% | [1]; [17] 16% | [2]; at 1.2 µM 17% | [3]; [17] 54% | [4]; at 1.2 µM 5% | [4]; at 3.7 µM 27% | [4]; at 11.0 µM 46% | [5]; [17] 52% | [6]; at 1.2 µM -15% | [6]; at 3.7 µM -12% | [6]; [17] 11% | [6]; at 11.0 µM 11% | [6]; at 33.0 µM 51% | [6]; at 50.0 µM 58.4% | [7]; at 1.2 µM -16% | [7]; at 3.7 µM -9% | [7]; at 11.0 µM 19% | [8]; at 1.2 µM 17% | [8]; at 3.7 µM 33% | [8]; at 11.0 µM 47% | [9]; at 1.2 µM 61% | [10]; [17] 26%
active: [12]; at 11.0 µM 86% | [12]; at 33.0 µM 94% | [12]; at 100.0 µM 97% | [13]; at 100.0 µM 86% | [14]; at 33.0 µM 83% | [14]; at 100.0 µM 90% | [15]; at 100.0 µM 82% | [16]; at 11.0 µM 86% | [16]; at 33.0 µM 94% | [16]; [18] 94% | [16]; at 50.0 µM 80% | [16]; at 100.0 µM 96% | [1]; at 11.0 µM 88% | [1]; at 33.0 µM 96% | [1]; [18] 98% | [1]; at 50.0 µM 87.5% | [1]; at 100.0 µM 97% | [2]; at 3.7 µM 73% | [2]; at 11.0 µM 95% | [2]; at 33.0 µM 97% | [2]; at 100.0 µM 98% | [3]; [18] 94% | [3]; at 50.0 µM 85% | [4]; at 33.0 µM 82% | [4]; at 100.0 µM 92% | [5]; [18] 97% | [5]; at 50.0 µM 87.4% | [6]; [18] 78% | [6]; at 100.0 µM 88% | [7]; at 33.0 µM 74% | [7]; at 100.0 µM 88% | [8]; at 33.0 µM 75% | [8]; at 100.0 µM 92% | [9]; at 3.7 µM 74% | [9]; at 11.0 µM 85% | [9]; at 33.0 µM 90% | [9]; at 100.0 µM 93% | [10]; [18] 98% | [10]; at 50.0 µM 79.2% | [11]; at 1.2 µM 90% | [11]; at 3.7 µM 94% | [11]; at 11.0 µM 95% | [11]; at 33.0 µM 96% | [11]; at 100.0 µM 96%

CCN(CC)Cc1cc(Nc2c3ccccc3nc3c2[nH]c2ccccc23)cc(CN(CC)CC)c1O
inactive: [12]; at 1.2 µM 32% | [12]; at 3.7 µM 21% | [12]; at 11.0 µM 12% | [12]; at 33.0 µM 7% | [12]; at 100.0 µM 18% | [13]; at 1.2 µM 1% | [13]; at 3.7 µM 2% | [13]; at 11.0 µM -1% | [13]; at 33.0 µM 0% | [13]; at 100.0 µM 3% | [14]; at 1.2 µM 3% | [14]; at 3.7 µM 1% | [14]; at 11.0 µM 3% | [14]; at 33.0 µM 2% | [14]; at 100.0 µM 13% | [15]; at 1.2 µM -3% | [15]; at 3.7 µM -3% | [15]; at 11.0 µM -3% | [15]; at 33.0 µM -16% | [15]; at 100.0 µM 1% | [16]; at 1.2 µM 25% | [16]; at 3.7 µM 7% | [16]; [17] -3% | [16]; at 11.0 µM -4% | [16]; at 33.0 µM 10% | [16]; [18] 10% | [16]; at 50.0 µM 17.8% | [16]; at 100.0 µM 23% | [1]; at 1.2 µM 2% | [1]; at 3.7 µM 1% | [1]; [17] -2% | [1]; at 11.0 µM -1% | [1]; at 33.0 µM 2% | [1]; [18] 15% | [1]; at 50.0 µM 21.3% | [1]; at 100.0 µM 5% | [2]; at 1.2 µM -1% | [2]; at 3.7 µM -3% | [2]; at 11.0 µM -1% | [2]; at 33.0 µM 2% | [2]; at 100.0 µM 8% | [3]; [17] -5% | [3]; [18] 1% | [3]; at 50.0 µM -10.1% | [4]; at 1.2 µM -5% | [4]; at 3.7 µM -3% | [4]; at 11.0 µM 1% | [4]; at 33.0 µM 3% | [4]; at 100.0 µM 7% | [5]; [17] 48% | [5]; [18] 61% | [5]; at 50.0 µM 66% | [6]; at 1.2 µM -2% | [6]; at 3.7 µM -4% | [6]; [17] 16% | [6]; at 11.0 µM -3% | [6]; at 33.0 µM -3% | [6]; [18] 38% | [6]; at 50.0 µM -10.2% | [6]; at 100.0 µM 0% | [7]; at 1.2 µM -1% | [7]; at 3.7 µM -2% | [7]; at 11.0 µM -4% | [7]; at 33.0 µM -2% | [7]; at 100.0 µM 1% | [8]; at 1.2 µM 1% | [8]; at 3.7 µM 2% | [8]; at 11.0 µM 1% | [8]; at 33.0 µM 1% | [8]; at 100.0 µM 7% | [9]; at 1.2 µM 6% | [9]; at 3.7 µM 3% | [9]; at 11.0 µM -2% | [9]; at 33.0 µM -2% | [9]; at 100.0 µM 0% | [10]; [17] 13% | [10]; [18] 16% | [10]; at 50.0 µM -11.6% | [11]; at 1.2 µM 16% | [11]; at 3.7 µM 9% | [11]; at 11.0 µM -2% | [11]; at 33.0 µM -11% | [11]; at 100.0 µM -7%
